Among the data in ChEMBL document CHEMBL3988442, “University of Dundee, Small-Polar-MMV Screening Library” (2021) are Percent Effect values, retold here.

What all share (design): scale not given: direction of the effect not stated beside the values
Assay [1] has as its target Protein translocase subunit SecA (Escherichia coli (strain K12)) (UniProt P10408). Briefly: Assay to Identify E. coli SecA ATPase Inhibitors. In kind it is functional. As to conditions: 30 µM.
Assay [2] addresses T1, Ubiquitin-activating enzyme e1, putative (Leishmania donovani (strain BPK282A1)) (UniProt E9BSI1).
T1 sequence (whole entry): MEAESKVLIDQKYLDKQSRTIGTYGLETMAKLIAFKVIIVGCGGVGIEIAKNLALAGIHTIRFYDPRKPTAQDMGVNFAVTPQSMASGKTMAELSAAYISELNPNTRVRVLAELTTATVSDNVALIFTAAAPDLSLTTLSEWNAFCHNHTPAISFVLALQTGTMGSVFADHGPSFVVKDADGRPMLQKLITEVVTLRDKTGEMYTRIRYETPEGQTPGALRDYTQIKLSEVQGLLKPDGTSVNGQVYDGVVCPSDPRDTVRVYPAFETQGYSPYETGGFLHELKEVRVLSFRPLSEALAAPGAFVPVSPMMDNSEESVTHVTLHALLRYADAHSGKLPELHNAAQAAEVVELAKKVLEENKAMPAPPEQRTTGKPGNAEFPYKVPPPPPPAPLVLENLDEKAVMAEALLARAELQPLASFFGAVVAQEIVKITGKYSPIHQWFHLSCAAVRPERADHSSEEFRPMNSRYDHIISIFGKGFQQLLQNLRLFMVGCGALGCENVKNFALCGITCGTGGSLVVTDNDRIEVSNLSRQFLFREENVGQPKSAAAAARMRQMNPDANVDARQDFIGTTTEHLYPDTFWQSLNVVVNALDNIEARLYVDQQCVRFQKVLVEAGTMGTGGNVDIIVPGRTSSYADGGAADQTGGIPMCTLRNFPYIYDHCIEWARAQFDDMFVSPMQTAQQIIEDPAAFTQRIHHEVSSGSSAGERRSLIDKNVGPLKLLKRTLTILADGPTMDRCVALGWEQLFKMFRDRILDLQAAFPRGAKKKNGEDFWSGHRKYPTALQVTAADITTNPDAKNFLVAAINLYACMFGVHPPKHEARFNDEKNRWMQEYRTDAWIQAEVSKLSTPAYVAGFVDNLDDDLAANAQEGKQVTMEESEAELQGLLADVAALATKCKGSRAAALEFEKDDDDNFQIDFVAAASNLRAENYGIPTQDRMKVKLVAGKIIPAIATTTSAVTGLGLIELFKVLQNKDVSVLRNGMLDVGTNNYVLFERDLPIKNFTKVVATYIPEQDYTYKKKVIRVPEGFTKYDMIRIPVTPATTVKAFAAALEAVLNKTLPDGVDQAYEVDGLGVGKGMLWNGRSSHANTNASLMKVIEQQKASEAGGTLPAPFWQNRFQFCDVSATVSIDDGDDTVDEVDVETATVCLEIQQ
Briefly: Leishmania donovani Ubiquitin Activating Enzyme (LdE1). Type of assay: functional. The conditions noted are these: 30 µM.

Assay [3] deals with Sialic acid-binding Ig-like lectin 9 (Homo sapiens) (UniProt Q9Y336). Briefly: Hs-Siglec9 ALPHAscreen SOP 20170721. The conditions noted are these: 10 µM. A general note: In Alpha technology, singlet oxygen from a donor bead excites a nearby acceptor bead.
Sequence of Sialic acid-binding Ig-like lectin 9 (Homo sapiens) (Q9Y336 whole entry): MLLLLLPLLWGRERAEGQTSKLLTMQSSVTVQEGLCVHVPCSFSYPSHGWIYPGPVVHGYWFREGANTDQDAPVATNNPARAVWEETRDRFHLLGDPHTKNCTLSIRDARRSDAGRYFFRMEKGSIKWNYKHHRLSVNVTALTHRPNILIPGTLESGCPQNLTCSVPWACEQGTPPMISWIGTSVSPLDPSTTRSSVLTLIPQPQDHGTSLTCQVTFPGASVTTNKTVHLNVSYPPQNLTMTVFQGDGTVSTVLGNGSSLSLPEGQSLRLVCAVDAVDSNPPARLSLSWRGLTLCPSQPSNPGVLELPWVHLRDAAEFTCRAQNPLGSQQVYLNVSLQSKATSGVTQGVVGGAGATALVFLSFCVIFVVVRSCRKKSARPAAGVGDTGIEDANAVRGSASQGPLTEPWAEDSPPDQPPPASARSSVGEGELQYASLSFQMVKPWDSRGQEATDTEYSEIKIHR
The subject of another assay is Trypanosoma cruzi. Briefly: Trypanosoma cruzi phosphomannomutase and mannose-1-phosphate guanylyltransferase assay. In kind it is functional. As to conditions: 10 µM.
The target in assay [4] is T2, Arginase-2, mitochondrial (Homo sapiens) (UniProt P78540).
T2 sequence (whole entry): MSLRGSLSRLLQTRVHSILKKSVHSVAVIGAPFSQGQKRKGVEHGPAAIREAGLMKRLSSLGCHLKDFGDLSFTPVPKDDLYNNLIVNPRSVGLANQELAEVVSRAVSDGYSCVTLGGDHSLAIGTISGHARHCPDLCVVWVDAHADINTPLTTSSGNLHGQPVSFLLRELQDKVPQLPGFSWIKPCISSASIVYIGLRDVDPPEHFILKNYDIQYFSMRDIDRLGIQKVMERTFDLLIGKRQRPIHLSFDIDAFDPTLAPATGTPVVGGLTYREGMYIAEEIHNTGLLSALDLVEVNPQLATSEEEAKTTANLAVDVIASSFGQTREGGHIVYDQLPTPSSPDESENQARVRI
Briefly: in vitro enzyme assay to detect the production of urea directly proportional to the activity of Arginase II. Further: in the data most compounds retested in dose-response had high values. Type of assay: functional. The conditions noted are these: 33.3 µM.

Assay [5] addresses T3, Proteasome subunit beta (Trypanosoma cruzi) (UniProt O96673).
T3 sequence (whole entry): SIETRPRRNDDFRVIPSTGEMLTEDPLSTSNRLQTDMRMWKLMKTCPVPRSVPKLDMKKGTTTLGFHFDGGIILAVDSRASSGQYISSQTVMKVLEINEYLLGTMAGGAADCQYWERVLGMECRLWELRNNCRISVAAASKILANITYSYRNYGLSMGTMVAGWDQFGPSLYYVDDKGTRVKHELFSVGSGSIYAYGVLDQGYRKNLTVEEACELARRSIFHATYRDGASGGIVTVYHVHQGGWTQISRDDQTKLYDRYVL
Briefly: Trypanosoma cruzi proteasome chymotrypsin-like activity (TcProtChymo) assay. Further: in the data most compounds retested in dose-response had high values. In kind it is functional. The conditions noted are these: 9.37 µM.

Another assay is filed under the species Homo sapiens. Briefly: To identify inhibition of the IFN signalling (Jak-Stat) pathway via expression of an eGFP reporter gene under the control of an IFN-stimulated response element (ISRE) containing MxA promoter. Type of assay: functional. The conditions noted are these: 30 µM. In general terms: In a reporter assay the amount or activity of a reporter protein is the signal.

Assay [6] addresses T4, Tyrosyl-tRNA synthetase, putative (Trypanosoma cruzi (strain CL Brener)) (UniProt Q4DSP6).
T4 sequence (whole entry): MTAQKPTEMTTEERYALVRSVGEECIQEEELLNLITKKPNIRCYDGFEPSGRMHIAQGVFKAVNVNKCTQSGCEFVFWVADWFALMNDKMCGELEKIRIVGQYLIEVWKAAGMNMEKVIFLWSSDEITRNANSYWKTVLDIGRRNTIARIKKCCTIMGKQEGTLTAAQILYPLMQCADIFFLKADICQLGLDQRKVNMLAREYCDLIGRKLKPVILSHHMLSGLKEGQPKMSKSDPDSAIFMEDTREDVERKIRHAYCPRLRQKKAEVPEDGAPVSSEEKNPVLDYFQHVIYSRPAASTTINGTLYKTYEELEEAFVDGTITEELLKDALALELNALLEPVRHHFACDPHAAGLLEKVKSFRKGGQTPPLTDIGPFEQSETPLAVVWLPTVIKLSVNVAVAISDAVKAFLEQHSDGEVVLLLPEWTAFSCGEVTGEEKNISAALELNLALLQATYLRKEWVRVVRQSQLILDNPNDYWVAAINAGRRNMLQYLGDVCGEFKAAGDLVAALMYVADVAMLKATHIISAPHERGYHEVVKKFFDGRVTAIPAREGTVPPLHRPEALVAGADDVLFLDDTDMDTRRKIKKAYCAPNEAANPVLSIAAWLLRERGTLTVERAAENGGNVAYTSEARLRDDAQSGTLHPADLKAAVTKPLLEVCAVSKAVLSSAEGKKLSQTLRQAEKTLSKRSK
Briefly: Trypanosoma cruzi tyrosyl tRNA synthetase (TcYRS) _High Tyrosine SOP. Further: in the data most compounds retested in dose-response had high values. Type of assay: functional. The conditions noted are these: 30 µM.

Assay [7] has as its target T4, Tyrosyl-tRNA synthetase, putative (Trypanosoma cruzi (strain CL Brener)). Briefly: Trypanosoma cruzi tyrosyl tRNA synthetase (TcYRS) SOP. In kind it is functional. The conditions noted are these: 30 µM.
In assay [8] the target is Chromo domain-containing protein 1 (Saccharomyces cerevisiae (strain ATCC 204508 / S288c) (Baker's yeast)) (UniProt P32657). Briefly: ScCHD-1 Enzyme Inhibition Assay. Further: in the data most compounds retested in dose-response had high values. As to conditions: 30 µM. Type of assay: functional.
Sequence of Chromo domain-containing protein 1 (Saccharomyces cerevisiae (strain ATCC 204508 / S288c) (Baker's yeast)) (P32657 whole entry, the tested form may be a part): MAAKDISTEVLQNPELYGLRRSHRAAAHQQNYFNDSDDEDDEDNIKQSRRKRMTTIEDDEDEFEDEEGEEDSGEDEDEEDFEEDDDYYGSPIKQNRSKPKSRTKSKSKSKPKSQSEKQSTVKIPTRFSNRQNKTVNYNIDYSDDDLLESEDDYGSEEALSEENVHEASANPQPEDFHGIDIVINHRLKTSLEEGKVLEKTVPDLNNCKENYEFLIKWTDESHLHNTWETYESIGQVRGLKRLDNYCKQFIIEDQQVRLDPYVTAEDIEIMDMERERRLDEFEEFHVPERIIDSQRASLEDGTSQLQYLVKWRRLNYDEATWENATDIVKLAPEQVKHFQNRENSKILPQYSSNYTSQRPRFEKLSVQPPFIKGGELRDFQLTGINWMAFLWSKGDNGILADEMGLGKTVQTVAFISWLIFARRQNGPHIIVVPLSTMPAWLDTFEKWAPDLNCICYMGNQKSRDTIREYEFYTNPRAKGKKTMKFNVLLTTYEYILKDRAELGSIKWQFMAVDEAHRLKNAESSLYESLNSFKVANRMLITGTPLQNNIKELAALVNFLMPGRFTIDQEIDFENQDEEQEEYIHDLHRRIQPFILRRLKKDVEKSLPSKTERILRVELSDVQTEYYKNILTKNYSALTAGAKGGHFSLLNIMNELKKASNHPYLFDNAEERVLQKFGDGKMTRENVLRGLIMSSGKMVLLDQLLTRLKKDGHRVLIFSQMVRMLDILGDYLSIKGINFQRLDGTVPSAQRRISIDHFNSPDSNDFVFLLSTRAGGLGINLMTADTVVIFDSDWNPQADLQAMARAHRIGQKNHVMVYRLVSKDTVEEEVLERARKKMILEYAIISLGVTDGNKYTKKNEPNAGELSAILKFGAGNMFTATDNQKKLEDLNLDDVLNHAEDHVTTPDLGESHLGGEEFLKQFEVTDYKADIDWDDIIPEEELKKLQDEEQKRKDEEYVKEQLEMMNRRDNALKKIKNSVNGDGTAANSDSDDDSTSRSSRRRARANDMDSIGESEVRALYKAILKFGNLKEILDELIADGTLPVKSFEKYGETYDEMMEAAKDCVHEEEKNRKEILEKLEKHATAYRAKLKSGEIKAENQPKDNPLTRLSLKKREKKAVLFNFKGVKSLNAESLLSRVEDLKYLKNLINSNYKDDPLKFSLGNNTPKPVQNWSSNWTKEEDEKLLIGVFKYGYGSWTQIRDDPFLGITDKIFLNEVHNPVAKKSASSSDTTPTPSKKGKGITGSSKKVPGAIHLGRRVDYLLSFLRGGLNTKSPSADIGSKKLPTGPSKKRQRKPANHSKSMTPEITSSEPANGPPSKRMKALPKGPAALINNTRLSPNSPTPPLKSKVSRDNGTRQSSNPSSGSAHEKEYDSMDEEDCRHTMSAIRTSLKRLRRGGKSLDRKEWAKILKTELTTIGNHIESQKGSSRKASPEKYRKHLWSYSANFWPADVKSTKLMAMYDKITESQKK

For part of these data: Potency and affinity values are given separately.

Sequence of Protein translocase subunit SecA (Escherichia coli (strain K12)) (P10408 whole entry): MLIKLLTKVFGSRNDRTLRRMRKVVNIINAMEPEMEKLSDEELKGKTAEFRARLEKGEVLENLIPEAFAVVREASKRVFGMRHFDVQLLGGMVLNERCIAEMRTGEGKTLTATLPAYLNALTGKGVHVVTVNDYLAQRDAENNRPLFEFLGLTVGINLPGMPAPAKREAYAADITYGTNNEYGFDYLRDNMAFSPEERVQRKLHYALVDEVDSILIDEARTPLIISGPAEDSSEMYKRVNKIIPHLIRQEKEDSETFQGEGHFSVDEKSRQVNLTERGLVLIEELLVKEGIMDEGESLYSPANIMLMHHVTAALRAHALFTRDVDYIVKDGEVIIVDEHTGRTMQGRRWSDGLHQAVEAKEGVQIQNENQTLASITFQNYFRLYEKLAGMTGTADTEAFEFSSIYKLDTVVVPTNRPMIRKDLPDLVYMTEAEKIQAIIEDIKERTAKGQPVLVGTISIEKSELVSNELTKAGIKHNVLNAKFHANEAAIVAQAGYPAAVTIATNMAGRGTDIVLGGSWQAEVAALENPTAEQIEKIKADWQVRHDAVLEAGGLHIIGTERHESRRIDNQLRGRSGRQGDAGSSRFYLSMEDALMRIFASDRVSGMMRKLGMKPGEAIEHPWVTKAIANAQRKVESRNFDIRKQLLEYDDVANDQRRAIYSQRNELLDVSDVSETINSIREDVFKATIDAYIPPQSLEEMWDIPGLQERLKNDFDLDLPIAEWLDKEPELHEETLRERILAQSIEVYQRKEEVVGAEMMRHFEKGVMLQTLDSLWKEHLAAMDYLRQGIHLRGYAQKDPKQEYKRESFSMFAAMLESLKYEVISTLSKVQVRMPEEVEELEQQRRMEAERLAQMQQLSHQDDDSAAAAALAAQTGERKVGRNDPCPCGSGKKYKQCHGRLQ

Take `COc1ccc(CN2CCC3(CC2)NC(=O)CC3c2ccncc2)cc1` (stereo not given): the Percent Effect in [1] was -7.89%; in assay [2], -6.49%; in assay [3], 3.29%; in the assay with Trypanosoma cruzi it was -2.43%; in assay [4], -4.05%; in [5], 9.27%. Besides, the Percent Effect is 5.38% in the assay listed under Homo sapiens, -0.526% in assay [6], 2.56% in assay [7] and -1.91% in assay [8].

In the case of `Cc1[nH]c2ccccc2c1-c1ccnc(NCCN2CCOCC2)n1`, the Percent Effect is -1.25% in assay [1]; 5.33% in assay [2]; -2.88% in assay [3]; -7.83% in the assay with Trypanosoma cruzi; -7.54% in [4]; 14.8% in assay [5]. The Percent Effect in the assay listed under Homo sapiens is 21.5%; in assay [6], -1.58%; in assay [7], -2.56%; in assay [8] it was -15.1%.

`Cc1ccn(CCC(=O)N2CCOC(c3nc(-c4cccs4)no3)C2)n1` (stereo not given): the Percent Effect in [1] is 1.88%; in assay [2] it was 9.33%; in assay [3] it was 1.5%; with Trypanosoma cruzi, -5.52%; in [4], 4.42%; in assay [5], 8.7%. Besides, the Percent Effect in the assay filed under Homo sapiens was 7.42%; in assay [6], 2.12%; in assay [7], 10%; in [8], -26.2%.

In the case of `Cc1c(F)cc(C(=O)O)cc1S(=O)(=O)Nc1ccc2c(c1)OCCO2`, the Percent Effect is -4.72% in assay [1]; 5.13% in assay [2]; 0.878% in [3]; 7.42% in the assay on Trypanosoma cruzi; -4.51% in assay [4]; 2.82% in assay [5]. In addition, the Percent Effect in the assay listed under Homo sapiens is -3.86%; in [6] it was -5.26%; in assay [7] it was 1.21%; in [8] it was -2.48%.

As for `COCC(=O)N1CCC(c2nccnc2Oc2cccnc2C)CC1`, the Percent Effect in [1] was 0.43%; in assay [2], 14.7%; in assay [3] it was -6.2%; with Trypanosoma cruzi, -3.35%; in assay [4] it was 4.87%; in [5] it was 15.6%. Moreover, the Percent Effect in the assay listed under Homo sapiens is -0.132%; in assay [6], 0%; in assay [7], 7.5%; in assay [8] it was -22.1%.

Take `Fc1ccc(CN2CCCC2c2cncc(-n3ccnc3)n2)cc1` (stereo not given): the Percent Effect in assay [1] is -2.01%; in assay [2], 9.33%; in assay [3], -0.339%; in the assay on Trypanosoma cruzi, -0.986%; in [4] it was 0.885%; in assay [5], -1.97%. Moreover, the Percent Effect is 3.29% in the assay filed under Homo sapiens, 4.23% in assay [6], 12.5% in [7] and -24.9% in [8].

Take `COCCC(=O)N1CCC2(CC1)CC(c1ccccc1)CN(C)C2` (stereo not given): the Percent Effect in assay [1] was -6.06%; in assay [2], 5.41%; in [3], 7.24%; with Trypanosoma cruzi, 2.42%; in [4], 1.75%; in assay [5], 18.7%. Besides, the Percent Effect in the assay filed under Homo sapiens is -4.11%; in [6], 4.79%; in [7], 12.2%; in [8], -5.37%.

Take `COC[C@@]12CC[C@@H](N3CCOCC3)C[C@H]1CCN(c1ncccc1Cl)C2`: the Percent Effect in [1] is -6.53%; in [2], 13.5%; in assay [3], 12.5%; in the assay on Trypanosoma cruzi, 4.56%; in assay [4], 10.8%; in assay [5] it was 7.02%. The Percent Effect was 2.53% in the assay filed under Homo sapiens, 5.85% in [6], 19.5% in assay [7] and -2.53% in [8].

Take `Cc1cncc(C2CCCN(C(=O)c3ccc(C)[nH]c3=O)C2)n1` (stereo not given): the Percent Effect was -4.08% in assay [1]; 20% in assay [2]; 0.301% in assay [3]; 1.58% in the assay with Trypanosoma cruzi; -1.33% in assay [4]; 18.4% in assay [5]. In addition, the Percent Effect was -10.4% in the assay listed under Homo sapiens, 5.29% in assay [6], 17.5% in [7] and -23.9% in [8].

For `Cc1nc(C)c(C(=O)NCCNc2ncccc2C#N)s1`, the Percent Effect in assay [1] is -0.152%; in assay [2], 31.2%; in assay [3], 1.1%; with Trypanosoma cruzi it was 5.41%; in assay [4] it was -5.94%; in [5] it was 18.4%. In addition, the Percent Effect in the assay filed under Homo sapiens is 7.44%; in assay [6] it was 6.86%; in [7], 28.2%; in assay [8], -11.7%.

Consider `Cc1ccc(CCC(=O)N2CCCC(n3cncn3)C2)c(C)c1` (stereo not given), for which the Percent Effect in assay [1] was -4.25%; in assay [2], 8%; in [3], 2.16%; with Trypanosoma cruzi, -6.02%; in [4], 0.444%; in assay [5] it was 2.63%. The Percent Effect is -1.21% in the assay filed under Homo sapiens, 5.79% in [6], 2.56% in [7] and 1.81% in assay [8].

On to `Cc1cc(CNc2cc(Cl)ccc2Cl)no1`, for which the Percent Effect in [1] is -0.772%; in assay [2], 0%; in [3] it was 3.56%; with Trypanosoma cruzi, 4.79%; in assay [4], 0%; in [5], 4.69%. The Percent Effect was 8.6% in the assay listed under Homo sapiens, -11% in assay [6], 6.02% in [7] and -0.0633% in assay [8].
